Test results as given in PubChem BioAssay AID435001 (Southern Research Specialized Biocontainment Screening …, 2010).
Calls of active or inactive are those of the source. How the calls were made is not given here.

biological target: Large T antigen (Simian virus 40) (UniProt P03070); assay: large T antigen ATP hydrolysis inhibition – biochemical, ADP-Hunter, purified TAg, synthesized compounds (AID 435001); conditions: purified TAg ATPase, ADP-Hunter fluorescence; series mostly up to 100 µM
Sequence (P03070 whole entry, looked up): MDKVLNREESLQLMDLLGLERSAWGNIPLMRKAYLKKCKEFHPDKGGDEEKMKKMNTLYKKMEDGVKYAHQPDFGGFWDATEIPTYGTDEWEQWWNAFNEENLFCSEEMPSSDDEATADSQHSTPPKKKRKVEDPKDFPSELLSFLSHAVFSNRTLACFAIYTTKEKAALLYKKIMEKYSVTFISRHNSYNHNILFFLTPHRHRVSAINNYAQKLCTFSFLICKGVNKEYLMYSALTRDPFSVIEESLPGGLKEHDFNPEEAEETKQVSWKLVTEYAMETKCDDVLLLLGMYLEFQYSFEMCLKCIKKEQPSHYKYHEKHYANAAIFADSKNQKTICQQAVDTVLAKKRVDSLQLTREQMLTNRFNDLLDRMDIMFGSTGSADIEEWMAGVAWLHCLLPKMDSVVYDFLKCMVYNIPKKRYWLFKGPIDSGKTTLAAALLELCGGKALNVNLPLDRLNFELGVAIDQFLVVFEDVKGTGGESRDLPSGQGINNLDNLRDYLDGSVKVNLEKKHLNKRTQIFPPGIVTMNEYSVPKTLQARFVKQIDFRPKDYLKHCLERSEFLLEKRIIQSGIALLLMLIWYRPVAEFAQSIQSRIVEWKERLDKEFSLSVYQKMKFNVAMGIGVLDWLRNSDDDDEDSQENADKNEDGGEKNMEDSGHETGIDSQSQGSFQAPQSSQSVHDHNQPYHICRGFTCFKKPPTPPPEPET

outcome, inactive:
COc1ccc(C(C)(O)c2ccc(OC)cc2)cc1
COc1ccc(C2(c3ccc(OC)cc3)CC2)cc1
C=C(c1ccc(OC)cc1)c1ccc(OC)cc1
COc1ccc(C(C)(C)c2ccc(OC)cc2)cc1
